Rows were chosen to be rich in hits. Some 1.6% of all compounds tested hit in one or more screens of this group.
PABP polyA inh = blocks human PABP binding to poly(A) RNA; P11940; 1% of 290,000 active; fluorescence polarization; AID 2014; inhibition, % at 35 µM;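 further: calls also rest on retests at 20 µM and on dose response follow-up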
Target sequence (P11940 whole entry, looked up): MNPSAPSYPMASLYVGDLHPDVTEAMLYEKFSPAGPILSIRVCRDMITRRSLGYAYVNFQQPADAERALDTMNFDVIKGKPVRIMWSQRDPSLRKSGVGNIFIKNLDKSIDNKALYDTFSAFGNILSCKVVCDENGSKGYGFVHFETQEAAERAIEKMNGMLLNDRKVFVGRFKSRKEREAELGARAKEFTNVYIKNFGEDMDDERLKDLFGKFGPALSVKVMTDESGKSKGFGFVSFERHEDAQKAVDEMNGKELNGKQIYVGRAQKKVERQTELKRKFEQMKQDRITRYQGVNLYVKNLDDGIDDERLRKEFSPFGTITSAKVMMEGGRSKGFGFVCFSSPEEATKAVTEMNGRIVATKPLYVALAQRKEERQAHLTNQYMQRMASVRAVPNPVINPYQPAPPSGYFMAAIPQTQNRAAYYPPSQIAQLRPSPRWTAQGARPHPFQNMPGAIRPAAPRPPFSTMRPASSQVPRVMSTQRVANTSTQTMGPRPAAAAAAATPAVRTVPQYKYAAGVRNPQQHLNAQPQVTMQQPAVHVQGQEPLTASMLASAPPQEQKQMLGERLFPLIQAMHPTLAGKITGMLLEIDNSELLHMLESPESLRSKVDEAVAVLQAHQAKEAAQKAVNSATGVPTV
PERK inhibitor = human PERK inhibition, primary cell-based screen; Q9NZJ5; CHO PERK-DD fusion, SEAP luminescence translation reporter; inhibition, % at 5.6 µM; 0.17% of 220,000 active;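 active means inhibition above the mean inhibition of all tested compounds plus 3 SD, set separately per screening campaign, cut at about 2.9% in these data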;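 further: PERK kinase domain activated by AP20187 dimerizer at 100 nM; 0% = DMSO with dimerizer and 100% = rapamycin at 8.4 µM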
PABP1 MLLE inh = blocks PAM2 peptide binding to the PABP1 MLLE domain; P11940; GST-MLLE / FITC-PAM2 fluorescence polarization; inhibition, % at 20 µM; 0.36% of 360,000 active; in the data active means inhibition above about 35%, passing the limit was not always enough;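 further: plate controls were DMSO wells with GST-MLLE for no effect and wells lacking GST-MLLE protein for full effect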
eIF4H FP inh = inhibitors of RNA binding by human eIF4H | inhibition, % at 35 µM | 0.94% of 290,000 active | Q15056 | eIF4H fluorescence polarization binding assay | AID 2012;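 further: calls also rest on retests at 20 µM and on dose response follow-up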
eIF4E-4G inh = blocks eIF4E binding to eIF4G | inhibition, % at 21.7 µM | TR-FRET eIF4E-eIF4GI(517-606) binding, 2 h | AID 782 | 0.37% of 220,000 active | P63073+Q04637;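 active means inhibition above about 30%, limit read from the data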;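 further: 0% = full FRET control wells and 100% = background wells lacking eIF4GI fragment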
Active calls of the source: *. Unless noted, how the calls were made is not given here.

Results for c1ccc(-c2ccnc3nc(N4CCN(c5ccccc5)CC4)nn23)cc1 ?
PABP polyA inh: 18; PERK inhibitor: 1; PABP1 MLLE inh: 2; eIF4H FP inh: 32; eIF4E-4G inh: 7

What do the screens show for `COc1ccc(OC)c(S(=O)(=O)N2CCN(C(=O)c3cc(C4CC4)nn3-c3ccccc3)CC2)c1`?
PABP1 MLLE inh: 68*

What do the screens show for `O=C(O)CC/C(=C\c1cccc(NC(=O)c2ccccc2Cl)c1)c1nc2ccccc2s1`?
PABP polyA inh: 11*; PERK inhibitor: 1; PABP1 MLLE inh: -5; eIF4H FP inh: 58*; eIF4E-4G inh: 7

Results for O=[N+]([O-])c1ccc(N/N=C\c2ccccc2OCc2ccccc2)cc1 ?
PABP polyA inh: 74*; PERK inhibitor: 0; PABP1 MLLE inh: -113; eIF4H FP inh: 23*; eIF4E-4G inh: 4

How did Cn1c2ccccc2c2nnc(SCc3nnc(-c4ccccc4)o3)nc21 do in these assays?
PABP polyA inh: 51*; PERK inhibitor: 1; eIF4H FP inh: -9; eIF4E-4G inh: -4

What do the screens show for `O=C1N=C(N2CCCC2)S/C1=C\c1cn[nH]c1-c1ccccc1`?
PABP polyA inh: 38; PERK inhibitor: 1; eIF4H FP inh: -9; eIF4E-4G inh: -1

Results for COC(=O)c1ccc(/C=C(\C#N)c2nc3ccccc3s2)cc1 ?
PABP polyA inh: 20*; PERK inhibitor: -1; PABP1 MLLE inh: -12; eIF4H FP inh: inconclusive; eIF4E-4G inh: 4

Results for Cc1nc2c([nH]1)C1(CCN(Cc3ccccc3)CC1)C(C#N)=C(N)O2 ?
PABP polyA inh: 66*; PERK inhibitor: -1; PABP1 MLLE inh: 5; eIF4H FP inh: 45*; eIF4E-4G inh: -7

Results for CC(C)(C)NS(=O)(=O)c1cccc2nsnc12 ?
PERK inhibitor: 3.7*

How did O=C(CSc1nnc(Cc2ccccc2)o1)N1CCCc2ccccc21 do in these assays?
PABP polyA inh: -2; PERK inhibitor: -1; PABP1 MLLE inh: 32; eIF4H FP inh: -4; eIF4E-4G inh: -5

What do the screens show for `O=C(CN1C(=O)c2ccccc2S1(=O)=O)Nc1ncccn1`?
PABP1 MLLE inh: 6

What do the screens show for `COc1ccc(F)cc1C(=O)C1CCCN(Cc2ccc3c(c2)OCCO3)C1` (stereo not drawn)?
PABP polyA inh: 1; PERK inhibitor: 0; PABP1 MLLE inh: -8; eIF4H FP inh: -7; eIF4E-4G inh: 3

How did CCOC(=O)CSc1nc2ccsc2c(=O)[nH]1 do in these assays?
PABP polyA inh: 58*; PERK inhibitor: -1; PABP1 MLLE inh: -11; eIF4H FP inh: 86; eIF4E-4G inh: -2

What do the screens show for `COc1ccc(NC(=O)CSC2CCCCC2)cc1`?
PABP polyA inh: 4; PERK inhibitor: 0; PABP1 MLLE inh: -6; eIF4H FP inh: -5; eIF4E-4G inh: -2

What do the screens show for `O=C(COC(=O)c1cc2c(s1)CCC2)Nc1ccc(F)cc1`?
PABP polyA inh: 35*; PERK inhibitor: 0; PABP1 MLLE inh: 4; eIF4H FP inh: 97*; eIF4E-4G inh: 17

Results for COc1ccc(-c2nnc(SCC(=O)/C(C#N)=C(\C)N)o2)cc1 ?
PABP polyA inh: 7; PERK inhibitor: 1; PABP1 MLLE inh: -33; eIF4H FP inh: 15; eIF4E-4G inh: 1

Results for COc1ccc(/C(O)=C2/C(=O)C(=O)N(CC3CCCO3)C2c2ccc(O)c(OC)c2)cc1 (stereo not drawn) ?
PABP polyA inh: 76*; PERK inhibitor: 0; PABP1 MLLE inh: 17; eIF4H FP inh: active; eIF4E-4G inh: -1

Results for CN1CCCCc2c1[nH]c1ccccc1c2=O ?
PABP polyA inh: 69*; PERK inhibitor: 0; PABP1 MLLE inh: 15; eIF4H FP inh: 59*; eIF4E-4G inh: 3

Results for O=C(/C=C/c1cccc(C(F)(F)F)c1)Nc1cccc(C(F)(F)F)c1 ?
PABP polyA inh: -2; PERK inhibitor: -1; PABP1 MLLE inh: -3; eIF4H FP inh: 2; eIF4E-4G inh: 0

How did CN(CC(=O)Nc1cc(S(=O)(=O)N2CCCC2)ccc1Cl)Cc1ccc2c(c1)OCO2 do in these assays?
PABP1 MLLE inh: -11

How did Cc1nn(C)c(C)c1N1C(=O)c2cccc3c(N)ccc(c23)C1=O do in these assays?
PABP polyA inh: 118*; PERK inhibitor: 1; PABP1 MLLE inh: inactive; eIF4H FP inh: 129; eIF4E-4G inh: 0

Results for CCCn1c(SCC(=O)NC2CC2)nnc1-c1ccccn1 ?
PABP polyA inh: 15; PABP1 MLLE inh: -8; eIF4H FP inh: 2

What do the screens show for `Cc1ccc(Cn2c(=S)[nH]c3ccc(N4CCOCC4)cc3c2=O)o1`?
PABP polyA inh: 54*; PERK inhibitor: 1; PABP1 MLLE inh: 14; eIF4H FP inh: 72*; eIF4E-4G inh: 24

How did CCC(CC)c1nnc(NC(=O)CS(=O)(=O)c2ccc(C)cc2)s1 do in these assays?
PABP polyA inh: 8; PABP1 MLLE inh: 27; eIF4H FP inh: -1

What do the screens show for `COc1ccc(C(=O)Nc2ccc(NC(=O)c3ccccc3)cc2)cc1S(=O)(=O)N1CCOCC1`?
PABP polyA inh: 11; PABP1 MLLE inh: -4; eIF4H FP inh: 0

How did O=C(CN1CCN(Cc2ccccc2Cl)CC1)N/N=C/C=C/c1ccco1 do in these assays?
PABP polyA inh: -14; PERK inhibitor: 0; PABP1 MLLE inh: -14; eIF4H FP inh: 1; eIF4E-4G inh: -1

Results for CCN1C(=O)C(=O)N(CC(=O)N(C)CC(=O)Nc2ccccc2Cl)C1=O ?
PABP1 MLLE inh: -11

What do the screens show for `Cc1cccc(NC(=O)CN2C(=O)N/C(=C/c3ccc(C)s3)C2=O)c1`?
PABP polyA inh: -7; PERK inhibitor: 0; PABP1 MLLE inh: -99; eIF4H FP inh: inconclusive; eIF4E-4G inh: 0

How did COc1ccc(CNCC(O)(c2ccc(F)cc2)c2ccc(F)cc2)cc1OC do in these assays?
PABP polyA inh: 8; PABP1 MLLE inh: 6; eIF4H FP inh: -4

Results for O=C(COC(=O)CN1C(=O)COc2ccccc21)NCc1ccc(F)cc1 ?
PABP1 MLLE inh: -2

How did CC(CN1CCCCC1)OC(=O)COc1ccc(Br)cc1 (stereo not drawn) do in these assays?
PABP polyA inh: -1; PABP1 MLLE inh: 5; eIF4H FP inh: -3

Results for Clc1ccccc1C1Nc2cccc3cccc(c23)N1 ?
PABP polyA inh: inconclusive; PABP1 MLLE inh: 6; eIF4H FP inh: inconclusive

How did Cn1c(=O)c2c(=O)cc(N)[nH]c2n(C)c1=O do in these assays?
PABP polyA inh: 39; PERK inhibitor: 1; PABP1 MLLE inh: 43*; eIF4H FP inh: 44; eIF4E-4G inh: -2

How did O=C(Nc1ccccc1)c1sc(N2CCOCC2)nc1-c1ccccc1 do in these assays?
PABP polyA inh: 75*; PERK inhibitor: 0; PABP1 MLLE inh: -2; eIF4H FP inh: active; eIF4E-4G inh: -2

What do the screens show for `Cc1cnc(CN2CCc3c([nH]c4ccccc34)C2CC(C)C)[nH]1` (stereo not drawn)?
PABP polyA inh: 63*; PERK inhibitor: 0; PABP1 MLLE inh: -38; eIF4H FP inh: 20; eIF4E-4G inh: -2
